Assay outcomes (PubChem)
GRIN3A LBD mod – modulates the human NR3A ligand-binding domain; NR3A LBD differential scanning fluorimetry, Tm shift; 0% = protein alone, 100% = glycine-bound protein; Tm shift relative to glycine control, % at 25 µM; actives 2.5% (n = 340,000);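 active means melting temperature shift of at least 10% of the positive control shift, at one fixed dose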
FAS-TE inh – inhibitors of human fatty acid synthase thioesterase domain; P49327; actives 0.67% (n = 360,000); inhibition, % at 15 µM; recombinant FAS-TE, OMFH fluorogenic substrate, fluorescence endpoint;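 active means compounds whose normalised, plate-corrected inhibition of enzyme fluorescence in the single-dose primary screen is 50% or more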
rCAG RNA binder – binds r(CAG) RNA repeats; r(CAG) RNA repeat, TO-PRO-1 dye displacement fluorescence; inhibition, % at 3 µM; actives 1.3% (n = 370,000); AID 651821;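 active means inhibition above the plate cutoff, the mean of all test compounds on that plate plus 3 SD, cut at about 35% in these data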;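 further: higher means more dye released from RNA so lower well fluorescence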
NadD block – NadD (S. aureus) enzyme inhibition; purified NadD enzyme, colorimetric absorbance read-out; inhibition, % at 20 µM; actives 0.78% (n = 360,000); AID 602399; in the data active means inhibition above about 26%
NadD inh conf – confirmation of Staphylococcus aureus NadD inhibitors; shares compounds with NadD block; purified S. aureus NadD, colorimetric enzyme assay; inhibition, % at 20 µM; actives 13% (n = 2,000); AID 624309; in the data active means inhibition mostly above about 42%, no sharp cut-off; inactive means mostly below about 42%
Hits are given with their value; 0 = inactive; - = no result given. Shown are actives, neighbours in structure and some others; about 4.3% of the full set was active somewhere.

SMILES	GRIN3A LBD mod	FAS-TE inh	rCAG RNA binder	NadD block	NadD inh conf
CC(C)c1ncc(S(=O)(=O)c2ccc(C(F)(F)F)cn2)c(N)n1	0	0	0	0	-
CCCn1c(C2CCCN2c2nc(-c3cccc(Br)c3)cs2)nc2cc(Cl)c(Cl)cc21 (configuration not stated)	0	0	0	36.1	0
O=C(c1ccoc1)N1CCN(c2cc(-c3cccc(F)c3)nc3cc(-c4cccc(Cl)c4)nn23)CC1	-	0	0	45.3	0
NC(=O)c1ccccc1NC(=O)/C=C/c1ccc(Cl)cc1	0	0	0	0	-
CC(C)C[C@@H](CN1CCCC1CN1C(=S)NC[C@@H]1Cc1ccccc1)N1C[C@H](Cc2ccc(O)cc2)N(CCc2ccccc2)C1=S (some centres not stated)	-	0	0	45.2	0
NS(=O)(=O)c1ccc2nc(NC(=O)c3ccc(Br)o3)sc2c1	0	0	0	0	-
CCOC(=O)C1=C(CSc2nc(-c3ccccc3)ccc2C#N)OC(N)=C(C#N)C1c1ccccc1 (configuration not stated)	0	0	0	37	0
CC(=O)Nc1cccc(/C(C)=N/NC(=O)c2ccc(NS(=O)(=O)c3cccs3)cc2)c1	0	0	0	0	-
CC(C)C(=O)OCCCN1C(=O)CCC12CCC(c1ccccc1)CC2 (configuration not stated)	-	-	0	-	-
COc1cc2cc(Oc3ccc4ccc(=O)oc4c3)c(=O)oc2cc1OC(=O)/C=C/c1ccccc1	0	0	0	32.1	0
C=CCN=C1NC(c2ccc(Cl)cc2)C(C(=O)OC)=C(C)N1Cc1ccccc1C(F)(F)F (configuration not stated)	-	-	0	-	-
CC(=O)Nc1ccc(NC(=O)C(C)OC(=O)/C=C/c2cn(-c3ccccc3)nc2-c2cccnc2)cc1 (configuration not stated)	0	0	0	0	-
O=C1NC[C@H](Cc2ccccc2)N(C[C@@H]2CCCN2C[C@H](Cc2ccc(O)cc2)N2C[C@H](Cc3ccccc3)N(CCc3ccccc3)C(=O)C2=O)C1=O	-	0	0	30.3	0
CCCCS(=O)(=O)N1C2=NC(C(=O)OC)=C(C(=O)OC)[C@@H]3N(C)c4ccc(OC)cc4[C@]23C[C@H]1C(=O)OC	0	0	-	0	-
N=c1c(C(=O)NCc2ccccc2)cc2c(=O)n3ccccc3nc2n1Cc1ccco1	0	0	0	31	0
C=CCN1C(=O)[C@@H](CC(=O)N2CCN(C(=O)c3ccco3)CC2)[C@]2(C(=O)OCC)CCCCC/C=C/12	-	-	0	-	-
c1ccc(-c2ccc(C3=Nn4c(nnc4-c4cc(-c5ccccc5)n[nH]4)SC3)cc2)cc1	0	0	0	44	0
CC(C)(C)OC(=O)NCc1ccc(NC(=O)c2nc[nH]c2C(=O)N[C@@H](Cc2ccccc2)C(=O)OC(C)(C)C)cc1	0	0	0	30	0
Cc1c2cnn(CC(=O)Nc3c(F)c(F)cc(F)c3F)c(=O)c2c(C)n1Cc1ccccc1F	0	0	0	31.7	0
C[C@]12Cc3ccccc3C1CC1=N[C@@H](c3ccc(C(F)(F)F)cc3)O[C@@]13C[C@@H]2C(=O)N3C1CCN(Cc2ccccc2)CC1 (some centres not stated)	-	-	0	-	-
C/C(=N\NC(=O)c1cc(C)nc2ccccc12)c1ccco1	0	0	0	0	-
O=C(COC(=O)c1ccc(Br)o1)Nc1nc2c(F)c(F)c(F)cc2s1	0	0	0	34.4	0
COc1ccc(N2C(=O)/C(=C\c3ccco3)N=C2SCC(=O)NC(C)(C)C)cc1Cl	0	0	0	30.6	0
O=C1CC(/C=C/c2ccc(Cl)cc2)=Nc2ccccc2N1	0	0	0	32.6	0
COc1cc(/C=N/NC(=O)COc2c(C)cc([N+](=O)[O-])cc2C)ccc1OC(=O)c1ccccc1Br	0	0	0	32.8	0
SMILES	GRIN3A LBD mod	FAS-TE inh	rCAG RNA binder	NadD block	NadD inh conf
Cc1onc(-c2c(Cl)cccc2Cl)c1C(=O)NC(=S)Nc1sc2c(c1C(N)=O)CCC(C)C2 (configuration not stated)	30	0	0	31	0
CC(C)C[C@H]1CNC(=S)N1C[C@H]1CCCN1C[C@H](CC(C)C)N1C[C@H](Cc2ccc(O)cc2)N(CC2CCCCC2)C1=S	-	0	0	40.9	0
N=c1c(C(=O)NCc2ccco2)cc2c(=O)n3ccccc3nc2n1Cc1ccc(Cl)cc1	0	0	0	0	-
O=C(Nc1ccccc1)c1nc[nH]c1C(=O)NCCN(CCNC(=O)c1[nH]cnc1C(=O)Nc1ccccc1)CCNC(=O)c1[nH]cnc1C(=O)Nc1ccccc1	13	0	0	57	0
O=C1/C(=C\c2ccco2)SC(=S)N1c1ccc(O)cc1	0	0	0	0	-
Cc1ccc(-c2c(C#N)c(N)n(-c3ccc(C)cc3)c(=O)c2C#N)cc1	0	0	0	0	-
COc1ccc(/C=N/NC(=S)Nc2ccccc2)cc1COc1ccc(F)cc1	0	0	0	0	-
C[C@@H]1CN([C@H](C)CO)C(=O)c2cc(NC(=O)Nc3ccc(F)cc3)ccc2O[C@@H](C)CCCCO[C@@H]1CN(C)C(=O)CCCN(C)C	-	-	0	-	-
CNS(=O)(=O)c1cccc(C(=O)OCc2csc(-c3ccccc3)n2)c1	0	0	0	0	-
COC(=O)C1=C(C)N(C)C(=NCc2ccc(C(F)(F)F)cc2)NC1c1ccc(F)cc1 (configuration not stated)	-	-	0	-	-
CCOc1ccc(C(=O)N/N=C/c2ccc(-c3ccc(S(=O)(=O)Nc4ncccn4)cc3)o2)cc1	0	0	56.8	32.5	52.8
CCOC(=O)C1=C(C)N=c2s/c(=C\c3ccc(OC(C)=O)c(OCC)c3)c(=O)n2C1/C=C/c1ccccc1 (configuration not stated)	0	0	0	54	0
N#Cc1nc(-c2ccc(OCc3ccc(Cl)cc3)cc2)oc1NCCCn1ccnc1	17	0	0	30	0
CCOCc1nnc(NC(=O)c2cc(C(=O)OC)cc([N+](=O)[O-])c2)s1	0	0	0	0	-
Cc1cc(O)c(C(=O)/C=C/c2ccccc2O)c(=O)o1	0	0	0	0	-
CC[C@@H](C)[C@H](NC(=O)OCc1ccccc1)c1nnc([C@@H](NC(=O)OCc2ccccc2)[C@@H](C)CC)o1	0	0	0	0	-
COC(=O)c1ccc(Cn2nnc3c(=O)[nH]c(C4CCCN(S(=O)(=O)c5ccc(C)cc5)C4)nc32)cc1 (configuration not stated)	0	0	0	29	0
O=C(N=c1ccn(-c2nc3ccccc3nc2NS(=O)(=O)c2ccc(Cl)cc2)cc1)c1cccs1	0	0	0	29	0
Cc1cn(C2OC(COC(=O)c3ccccc3)C(O)C2O)c(=O)[nH]c1=O (configuration not stated)	0	0	0	0	-
COc1ccc(S[C@]2(C(=O)N3CCOCC3)CC(=O)N(c3ccc(C#N)cc3)[C@@H]2c2ccc(OC)cc2)cc1	-	-	0	-	-
O=C(/C=C/c1ccc(F)cc1)NC(=S)NNC(=O)[C@H]1C[C@@H]1c1ccccc1	0	0	0	39.6	0
CCc1ccccc1NC(=O)CSc1ccsc1[N+](=O)[O-]	0	0	0	0	-
O=C(CSc1n[nH]c(-c2ccc(Br)cc2)n1)NC1CCCC1	0	0	0	0	-
